Many of the other results were omitted from the sample, so the strongest signals are more common in it than they were.
test system: Gal(b1-3)Gal(b1-4)GlcNAc; assay: glycan array binding signal (z-score within array); higher = stronger binding; conditions: glycan notation: IUPAC condensed, linker removed
Procedure, shortened: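 The binding signal is a Z-score computed within each array and averaged over linkers. Arrays of the same protein sequence at different concentrations or buffers were also averaged together. Data originate from 3228 arrays in the Consortium for Functional Glycomics database, kept only where the protein sequence was available.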

Substance | glycan array binding signal (z-score)
Wza (Escherichia coli), P0A930 | 3.02
SiiE (Salmonella typhimurium), A0A0H3NVH0 | -1.51
Actinohivin (Actinomycete K97) | -0.14
SpGH101 (Streptococcus pneumoniae), Q8DR60 | -0.193

From the supplement of paper PMC8728848
